Measurements taken from the supplement of paper PMC6555819.

What was measured:
Test in all cases: PBM binding z-score (relative to random genomic background probes); higher = stronger binding; sequences stand for … in GC…GCGATTGACAGCGTAGAATGAAGG
[1] = system: FXR:RXRa (NR concentration 270 nM, RXRa partner concentration 90 nM)
Summary of the method: (§1)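 Binding z-scores take random background probes as their reference. They come from custom Agilent 4×180K protein-binding microarrays incubated 1 h with ligand-free nuclear receptor dimers, with antibodies against each partner (one per run) detecting binding. Scanned fluorescence was regression-normalized.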

[2] = system: LXRa:RXRa (NR concentration 270 nM, RXRa partner concentration 90 nM)
Summary of the method: as §1

[3] = system: LXRa homodimer (NR concentration 270 nM)
Summary of the method: as §1

[4] = system: LXRb:RXRa (NR concentration 270 nM, RXRa partner concentration 90 nM)
Summary of the method: as §1

[5] = system: LXRb homodimer (NR concentration 270 nM)
Summary of the method: as §1

[6] = system: PPARa:RXRa (NR concentration 270 nM, RXRa partner concentration 90 nM)
Summary of the method: as §1

[7] = system: PPARg:RXRa (NR concentration 180 nM, RXRa partner concentration 90 nM)
Summary of the method: as §1

[8] = system: PPARg:RXRa 270nM:90nM, anti-RXR (NR concentration 270 nM, RXRa partner concentration 90 nM)
Summary of the method: as §1

[9] = system: PPARg:RXRa 30nM:10nM, anti-RXR (NR concentration 30 nM, RXRa partner concentration 10 nM)
Summary of the method: as §1

[10] = system: PPARg:RXRa 90nM:30nM, anti-RXR (NR concentration 90 nM, RXRa partner concentration 30 nM)
Summary of the method: as §1

[11] = system: PPARg:RXRa DBDmut IVT, anti-RXR (DBD mutation: RXRa K156A/R161A, NR concentration 270 nM, RXRa partner concentration 90 nM)
Summary of the method: as §1

[12] = system: PPARg:RXRa IVT, anti-PPARg (NR concentration 270 nM, RXRa partner concentration 90 nM)
Summary of the method: as §1

[13] = system: PPARg DBDmut:RXRa IVT, anti-PPARg (DBD mutation: PPARg1 K132A/R137A, NR concentration 270 nM, RXRa partner concentration 90 nM)
Summary of the method: as §1

[14] = system: PPARg DBDmut IVT, anti-PPARg (DBD mutation: PPARg1 K132A/R137A, NR concentration 270 nM)
Summary of the method: as §1

[15] = system: PPARg homodimer (NR concentration 180 nM)
Summary of the method: as §1

[16] = system: PXR:RXRa (NR concentration 270 nM, RXRa partner concentration 90 nM)
Summary of the method: as §1

[17] = system: PXR homodimer (NR concentration 270 nM)
Summary of the method: as §1

[18] = system: RARa:RXR (NR concentration 270 nM, RXRa partner concentration 90 nM)
Summary of the method: as §1

[19] = system: RARa homodimer (NR concentration 270 nM)
Summary of the method: as §1

[20] = system: RARb:RXRa (NR concentration 270 nM, RXRa partner concentration 90 nM)
Summary of the method: as §1

Sequence	PBM binding z-score [1]	PBM binding z-score [2]	PBM binding z-score [3]	PBM binding z-score [4]	PBM binding z-score [5]	PBM binding z-score [6]	PBM binding z-score [7]	PBM binding z-score [8]	PBM binding z-score [9]	PBM binding z-score [10]	PBM binding z-score [11]	PBM binding z-score [12]	PBM binding z-score [13]	PBM binding z-score [14]	PBM binding z-score [15]	PBM binding z-score [16]	PBM binding z-score [17]	PBM binding z-score [18]	PBM binding z-score [19]	PBM binding z-score [20]
GCTGCTAGGTCAACTGATGGTCAGTTAAAGCTCG	3.99	3.11	0.245	2.35	0.46	3.74	2.8	3.25	0.658	2.06	4.66	4.13	-0.118	-0.331	1.79	1.64	-0.519	2.6	-0.0466	4.15
CAAACTAGGTCACGAAAGGTCATAGTCGAATGAC	7.43	7.78	7.34	6.95	2.21	6.37	10.5	8.43	7.64	8.8	8.9	9.17	2.98	2.98	6.62	6.74	2.77	7.32	3.5	5.58
ACTAGCAGGCCAAGTTTGGGTCACTCAGACAAAG	-0.039	0.195	-0.331	0.306	-1.05	1.27	0.233	0.225	-0.237	-0.185	0.651	1.1	-0.577	-0.242	0.405	0.515	-0.504	1.43	-0.139	1.71
GCGACTGGGGCAAAGCACGTTACCATAAGGTTGG	-0.454	-0.482	-0.763	-0.305	-0.971	0.875	1.7	2.21	0.24	1.62	4.44	3.18	0.131	-0.127	0.0548	-0.54	-0.386	-0.0632	-0.156	0.573
GGAACGAGGGCAAAGTTGATATCATCTGTCGACG	1.25	0.812	-0.316	0.894	-0.47	3.94	6.68	6.84	6.13	7.1	3.87	4.19	0.622	0.251	0.45	1.18	0.208	1.62	0.254	2.32
GGAACGAGGGCGTTCGAGTTGATAGCATGGCGAT	-0.0904	-0.232	-0.938	-0.656	-0.964	-0.0431	0.127	-0.547	-0.579	-0.797	1.14	0.591	-1.48	-0.922	-0.718	1.88	0.811	0.317	-0.727	0.422
CCTAGTTGGTCATGAGGTCACACACCGGATATGA	4.57	4.17	2.56	4	0.753	4.65	4.15	4.5	2.25	3.46	2.85	4.41	1.13	0.4	4.56	5.34	2.23	5.4	2.94	4.14
CCTAACAGGCCAATCTGGGTCACTCAAGGCTTGA	1.06	1.75	0.16	1.19	-0.0196	3.19	2.31	2.35	0.094	1.57	4.43	5.18	0.79	-0.8	1.16	1.3	0.00111	1.43	0.117	1.77
TCTGCTAGGTTAACGATGGTCAGCTAATCTGCTA	-1.53	0.817	-0.894	-0.156	-0.756	0.393	-0.117	0.909	1.45	1.06	2.11	1.89	-0.412	-0.772	-1.29	-0.232	-0.501	0.0866	-0.99	1.15
ATCTCTAGGTAAGACTCAGATCAGTGAAGAACGC	0.264	0.336	0.262	-0.0617	0.692	-0.153	0.264	0.0019	0.134	0.3	1.51	1.26	-0.0293	0.583	0.669	-0.381	0.314	-0.0698	1.46	-0.146
CAAACTAGGTCACCGCAAGGTCAAAGTCCGCATG	6.27	5.91	5.31	5.42	1.37	6.06	9.19	7.84	5.73	7.81	8.65	8.87	6.76	3.92	8.41	6.08	2.22	6.85	2.14	5
CCTTACGGGTCACTCCAGGGTATAGCATCGGAGT	4.69	6.8	0.368	3.85	-0.114	4.27	3.23	3.68	1.19	2.52	2.07	3.17	-0.61	-0.915	2.12	3.89	0.022	3.65	-0.123	3.54
CCAGACAGGTGAGAAGGTAACTAAGCCTCGATTA	-0.00461	0.0397	-0.256	-0.0609	-0.426	0.532	0.439	0.258	-0.00796	-0.013	0.948	0.601	-0.627	-0.192	0.387	-0.327	0.346	-0.102	0.36	0.585
ACTATTAGTTGACTTAGGGCAACCCATACGACGC	0.287	0.126	0.344	0.24	0.53	0.137	1.03	0.234	0.457	0.203	0.51	0.696	0.977	1.6	0.67	0.18	0.375	0.59	1.02	0.823
CGAACGAGGGCATCAGTTGATAGCAAATGCCGAT	0.292	0.0604	-0.396	0.107	-0.651	1.19	1.1	0.934	-0.0649	0.293	2.85	1.94	-0.013	-0.142	-0.115	0.166	0.152	0.224	-0.261	2.03
ACTCGGAGGACAAAGGTCAGAGTTACGCCAGTGA	4.06	4.17	1.93	3.55	0.422	5.03	7.06	6.77	5.57	7.32	0.7	3.34	0.234	-0.025	4.3	4.14	0.365	5.54	1.61	4.38
TATACAGGGTCAAAGGCCAGTGTACGAATGTCGA	6.89	6.1	2.61	4.74	2.33	6.22	8.3	7.38	4.93	7.23	1.89	5.07	2.16	0.623	2.38	4.13	0.622	5.66	0.468	4.57
AGAATGAGGCTATTAAGATCAGGGAATTGCGGTC	-0.289	-0.438	-0.31	-0.728	-0.68	-0.226	0.441	-0.417	-0.0887	-0.313	0.775	0.484	0.528	-0.351	-0.817	-0.436	-0.252	-0.197	-0.295	0.119
TCTATTAGTTGGTTAGGGCAACCGAAACAGCGGA	0.675	0.576	0.522	0.534	1.35	0.448	-0.169	1.55	3.59	2.57	1.47	0.862	1.18	0.941	0.798	0.158	0.345	0.342	1.17	0.848
CCTTACGGGTCACTGACAGGTTATAGCCTTTGGA	5.57	4.01	0.368	3.43	-0.148	4.99	4.28	4.31	1.31	2.99	2.98	3.74	0.266	0.106	3.2	3.83	-0.0377	4.93	0.735	3.95
CGTCCAAGGTCAGGGAGGTCAGTGAATGCCGAGT	6.32	5.28	2.42	4.43	0.00503	5.2	4.29	4.63	0.9	3.13	2.94	3.53	-0.257	-1.31	4.71	6.02	10.3	5.53	2.15	5.33
GCGTACGGGTCAAAGGTTATAGCATGAATAGAAT	7.58	5.75	0.516	5.7	-0.18	6.8	10.5	8.74	8.99	9.27	2.3	4.85	0.234	2	4.07	6.11	0.08	8.62	0.0431	4.64
CGAACTAGGTCAGTGACAGGACAGTGAATAGTAA	1.32	0.944	-0.268	0.82	-0.44	3.47	5.73	4.86	1.66	4.11	7.42	7.6	2.57	0.828	0.785	0.605	0.0765	1.03	0.459	3.11
TAGCCTAGGTCATTCAGGGGCCAATATAGAAAGC	4.5	4.59	1.12	3.78	1.21	3.97	2.41	2.82	0.793	1.51	1.85	2.85	0.373	1.2	2.49	3.08	0.116	4.05	0.318	3.93
TTACCAAGGTGGAGGTCGTTGATCCCTCTGTAGA	1.68	1.96	0.12	1.66	-0.0737	1.7	0.691	2.12	0.972	1.4	-0.0945	0.927	-0.0829	0.467	0.494	1.37	-0.028	1.58	-0.0306	0.92
CAAACTAGGTCCAGAGGTCAAAGTCCGCTTCCCG	4.77	5.55	5.71	5.03	1.62	5.29	5.18	6.22	4.37	6.29	2.96	3.98	0.89	0.535	3.29	5.47	2.58	5.5	0.452	4.11
CAAACTAGGTCACAGAGGTCAAAGCCCGTGCGTA	7.26	6.74	6.92	5.93	1.72	6.63	10.4	8.24	7	8.42	8.71	9.13	4.98	2.72	4.59	6.66	10.8	7.48	2.65	5.27
ACATGTAGGTTAGCTGGGGTCATTCAGACTAGGC	5.12	5.55	2.93	4.9	1.56	4.85	4.21	4.58	1.87	3.39	5.83	4.97	2.39	2.35	6.39	6.77	5.5	6.23	2.18	3.1
